For one test, the target named is IL10. Description: pooled miR-30 sensor sort-seq; sequence = guide strand. The note with it: shRNA.
In the case of TTGCTCTTGTTTTCACAGGGAA, the sensor-assay potency score (higher = more potent) is -0.544.

AACAACAAGTTGTCCAGCTGAT: the sensor-assay potency score (higher = more potent) was 0.182.

TTGATGAAGATGTCAAACTCAC: the sensor-assay potency score (higher = more potent) was -0.225.

Turning to ATCTCGGAGATCTCGAAGCATG, the sensor-assay potency score (higher = more potent) was -1.73.

As for TTTAACAACAAGTTGTCCAGCT, the sensor-assay potency score (higher = more potent) amounted to 0.786.

Consider TTAACAACAAGTTGTCCAGCTG, for which the sensor-assay potency score (higher = more potent) was -0.0308.

As to AAGAAAGTCTTCACTCTGCTGA, the sensor-assay potency score (higher = more potent) was determined as 0.0469.

A further test has as its target IL12RB2. The test is described as above. The settings on record: shRNA.
Sequence TTAACCATATTCCAGAGCCTGC showed a sensor-assay potency score (higher = more potent) of -1.49.

On to TACCAGACATCTAACATCCCAG, for which the sensor-assay potency score (higher = more potent) was -0.395.

With TTGATTCTTCTGTCAAACTTGT, the sensor-assay potency score (higher = more potent) came out at 0.0343.

In the case of TTGAATTTGCTGCAGACACAGC, the sensor-assay potency score (higher = more potent) is -0.876.

Take TTTGCTTTAATCAACAGCCACG: the sensor-assay potency score (higher = more potent) is -1.11.

TTAGCTGTAGAGTATACTCAGT returned a sensor-assay potency score (higher = more potent) of -0.26.

On to TTCTGGAGCAACACCAACGAAG, for which the sensor-assay potency score (higher = more potent) was -0.95.

TTGAATTTCATCACTATTGATA came in with a sensor-assay potency score (higher = more potent) of -0.279.

In the case of TTGCAGACAAACAAGGTTGTAC, the sensor-assay potency score (higher = more potent) worked out at 0.163.

In the case of TTTTGCTTTAATCAACAGCCAC, the sensor-assay potency score (higher = more potent) is -1.02.

Consider TTGTACAGGATTAACTTGTTAC, for which the sensor-assay potency score (higher = more potent) was -0.744.

TTGTCTACTGTAGTCAATGTGC had a sensor-assay potency score (higher = more potent) of -0.32.

Another test concerns the target IL13RA1. The description is as above. The settings on record: shRNA.
As to ATAGACTACAATTTGAGCTGGC, the sensor-assay potency score (higher = more potent) worked out at 0.897.

In turn, TTGTTCAAAACTGGAATCCTTC showed a sensor-assay potency score (higher = more potent) of -0.391.

As for TTCTTATCTTGTTTGTCGCCAA, the sensor-assay potency score (higher = more potent) was -0.0977.

In turn, TTTGACTCTTATTCTGACTGTG registered a sensor-assay potency score (higher = more potent) of 0.568.

For TTGACCATTATTTGGACACTGT, the sensor-assay potency score (higher = more potent) amounted to 0.157.

In turn, TTGACTCTTATTCTGACTGTGT came in with a sensor-assay potency score (higher = more potent) of 0.685.

TTTTCTATCAGCACTACAGAGT returned a sensor-assay potency score (higher = more potent) of -0.723.

TTGCTTCTCATAGATGTCGTAC showed a sensor-assay potency score (higher = more potent) of -0.044.

With TACAGAGTCGGTTTCCTCCTTG, the sensor-assay potency score (higher = more potent) was 0.15.

Regarding TAGTAGAGAGTATAGTTAGTGT, the sensor-assay potency score (higher = more potent) is -0.663.

In turn, TTCCATGTCCATATTACTGTGC yielded a sensor-assay potency score (higher = more potent) of -0.274.

In turn, TTTCTTATCTTGTTTGTCGCCA registered a sensor-assay potency score (higher = more potent) of 0.315.

For a further test, the target named is IL16. Described as above. The note with it: shRNA.
In turn, TTTCTCCTGATGACAATCGTGA had a sensor-assay potency score (higher = more potent) of -0.801.

As for TGATTCACCATTGAGCTCCAGA, the sensor-assay potency score (higher = more potent) is -0.0119.

For the sequence TTCATGAAGAATATCCTCCTAC, the sensor-assay potency score (higher = more potent) turned out to be 0.448.

The sequence TTCCTTGTGACAATCACAGCTT returned a sensor-assay potency score (higher = more potent) of 0.571.

With TTTGTTCTGAGGCTGCTCCTTT, the sensor-assay potency score (higher = more potent) is 0.156.

In turn, TTTAGGAACAACCTTTTGCTGG displayed a sensor-assay potency score (higher = more potent) of -0.755.

Turning to TTCTACAGAAACATCACTGGCT, the sensor-assay potency score (higher = more potent) was determined as 0.755.

For TTCTCCAGTGTCACCGTGCAGA, the sensor-assay potency score (higher = more potent) was -0.677.

Sequence TTGGTCTCGAAGTTCCCGCAGC displayed a sensor-assay potency score (higher = more potent) of -0.85.

The record behind these values is the OligoGym collection.
Further: reference of the scale not given here.
